Laboratory results: PubChem BioAssay

Assays:
[1] = inhibitors of PAF-induced NFkB signaling in CF airway cells, dose response, cell-based, uHTS hits, panel, cytotoxicity readout (AID 624344); conditions: CF bronchial epithelial cells, PAF-induced NFkB reporter inhibition, with PAF, run 1; at 79 µM (top of the series) unless noted
[2] = as above; conditions: CF bronchial epithelial cells, PAF-induced NFkB reporter inhibition, with PAF, run 2; at 79 µM (top of the series) unless noted

`Cn1c(Sc2ccc(Cl)cc2)c(C=O)c2ccccc21` gave an inhibition [1] of 119% and an inhibition [2] of 107%.

In the case of `O=C(NCc1ccco1)c1nc2c(nnn2Cc2ccccc2Cl)c(=O)[nH]1`, the inhibition [1] is reported as 115% and the inhibition [2] is reported as 107%.

In the case of `O=C(COC(=O)c1c2c(nc3ccccc13)CCN(Cc1ccccc1)C2)Nc1c(F)cccc1F`, the inhibition [1] is reported as 79.5% and the inhibition [2] is reported as 74%.

Compound `NC(=O)c1cc2ccc(O)cc2oc1=Nc1ccccc1` has an inhibition [1] of 92.3% and an inhibition [2] of 95.2%.

`O=C(c1cc([N+](=O)[O-])ccc1N1CCOCC1)N1CCN(c2ccccc2)CC1` gave an inhibition [1] of 116% and an inhibition [2] of 79.6%.

`CC(=O)c1ccc(NC(=O)Nc2ccc3c(c2)N(C)C(=O)CS3)cc1` showed an inhibition [1] of 98.3% and an inhibition [2] of 106% [at 19.8 µM].

`CCCn1c(-c2nonc2N)nc2ccccc21` showed an inhibition [1] of 99.6% and an inhibition [2] of 95.5%.

Compound `Cc1c(-c2ccccc2)oc2c(C(=O)N3CCN(c4ccc([N+](=O)[O-])cc4)CC3)cccc2c1=O` has an inhibition [1] of 105% and an inhibition [2] of 93.8%.

With `COc1ccccc1Cn1c(=O)c2ccccc2n2c(Sc3ncnc4sccc34)nnc12` the inhibition [1] was 101% and the inhibition [2] was 113%.

`CC(C)c1nc(Cl)c(C#N)c2c1CCCC2` gave an inhibition [1] of 96.5% and an inhibition [2] of 112%.

Compound `O=C1N(c2ccccc2C(F)(F)F)O[C@@]1(c1ccccc1)C1CCCCC1` has an inhibition [1] of 99.3% and an inhibition [2] of 105%.

In the case of `CC[C@@H](C(=O)[C@@H](C)[C@@H](O)[C@H](C)[C@@H]1O[C@@H]([C@@H](CC)C(=O)O)CC[C@@H]1C)[C@H]1O[C@]2(C=C[C@@H](O)[C@]3(CC[C@@](C)([C@H]4CC[C@](O)(CC)[C@H](C)O4)O3)O2)[C@H](C)C[C@@H]1C`, the inhibition [1] is reported as 117% and the inhibition [2] is reported as 107%.

For `Cn1c(SC2=CS(=O)(=O)c3ccccc32)nc2ccccc21`, the inhibition [1] was 101% and the inhibition [2] was 102%.

`Cc1cnc(C=O)c2cccc([N+](=O)[O-])c12` gave an inhibition [1] of 110% and an inhibition [2] of 106%.

Compound `COc1cccc(C(=O)N2C(C(C)C)COc3cc(Br)ccc3S2(=O)=O)c1` (stereo unspecified) has an inhibition [1] of 118% and an inhibition [2] of 101%.

Work on `Cc1ccc(S(=O)(=O)n2cc(-c3ccccc3)c3ccccc32)cc1` yielded an inhibition [1] of 114% and an inhibition [2] of 108%.

With `CC(=O)Nc1ccc(-c2ccnc3c2CC(C(=O)NCc2ccco2)O3)cc1` (stereo unspecified) the inhibition [1] was 70% and the inhibition [2] was 78%.

Work on `CCOc1ccc(-n2cc(-c3ccccc3)c3c(N4CCOCC4)ncnc32)cc1` yielded an inhibition [1] of 112% and an inhibition [2] of 102%.

For `COc1ccc(-c2cn[nH]c2-c2ccc(OCc3ccc([N+](=O)[O-])cc3)cc2O)cc1`, the inhibition [1] was 105% and the inhibition [2] was 115%.

With `Cc1ccc(S(=O)(=O)CC(CN2CCCCC2)N2CCCCC2)cc1` (stereo unspecified) the inhibition [1] was 102% and the inhibition [2] was 109%.

With `Cc1nn(-c2ccccc2)c(N2CCCC2)c1/C=N/NC(=O)c1cc(-c2ccccc2)nc2ccccc12` the inhibition [1] was 104% and the inhibition [2] was 80%.

Work on `O=C(/C=C/c1cccs1)Nc1cccc(NC(=O)/C=C/c2cccs2)n1` yielded an inhibition [1] of 97.2% and an inhibition [2] of 96.4%.

With `O=C(N/N=C/c1ccccc1)c1[nH]c2ccc(Br)cc2c1-c1ccccc1` the inhibition [1] was 76.6% and the inhibition [2] was 79.5%.

With `O=C(Oc1cc2oc(=O)cc(-c3ccccc3)c2cc1Cl)C1CCCCC1` the inhibition [1] was 113% and the inhibition [2] was 105%.

Work on `CCN1CCN(Cc2ccc(NC(=O)c3ccc(C)c(NC(=O)c4csc(-c5ccncc5)n4)c3)cc2C(F)(F)F)CC1` yielded an inhibition [1] of 107% and an inhibition [2] of 101%.

Work on `COC(=O)N1C(=O)[C@@](c2ccccc2)(C(C)C)N1C(=O)OC` yielded an inhibition [1] of 107% and an inhibition [2] of 104%.

Work on `O=S1(=O)CCC(NC(=S)SCCOc2ccccc2)C1` (stereo unspecified) yielded an inhibition [1] of 99.3% and an inhibition [2] of 108%.

`O=S1(=O)CC=C(CSC(=S)NC2CCS(=O)(=O)C2)C1` (stereo unspecified) showed an inhibition [1] of 100% and an inhibition [2] of 110%.

Compound `Cc1ccc2nc(SCC(=O)Nc3cc(C(F)(F)F)ccc3N3CCOCC3)[nH]c2c1` has an inhibition [1] of 81.3% and an inhibition [2] of 48.5%.

`CN(C)c1ccc(Nc2ncnc3ccc(Br)cc23)cc1` gave an inhibition [1] of 104% and an inhibition [2] of 118%.

`COC(=O)C1=C(C(=O)OC)[C@@H]2N(Cc3ccccc3)c3ccccc3[C@@]23C[C@@H](C(=O)OC)N(C(=O)c2ccc(Br)cc2)C3=N1` gave an inhibition [1] of 101% and an inhibition [2] of 110%.

For `O=C(COC(=O)c1ccc2[nH]c3c(c2c1)CCCC3)Nc1ccccc1Cl`, the inhibition [1] was 65.7% and the inhibition [2] was 69.7%.

With `Cc1ccnc(NC(=O)Cc2ccc(-c3ccccc3)cc2)c1` the inhibition [1] was 111% and the inhibition [2] was 105%.

`Cc1ncc(CO)c2c1Oc1nc(-c3ccccc3F)nc(SCC(=O)N(C)c3ccccc3)c1C2` gave an inhibition [1] of 105% and an inhibition [2] of 102%.

In the case of `CCOc1cc2c(cc1O)C(=NO)CC1C2CCC2(C)C(O)CCC12` (stereo unspecified), the inhibition [1] is reported as 103% and the inhibition [2] is reported as 112%.

In the case of `O=[N+]([O-])c1cccc(NC(=S)Nc2nc(-c3ccccc3Cl)cs2)c1`, the inhibition [1] is reported as 108% and the inhibition [2] is reported as 99.8%.

`COc1cc(NC(=O)c2csc(-c3ccncc3)n2)cc(C(=O)Nc2cccc(C(F)(F)F)c2)c1` gave an inhibition [1] of 102% and an inhibition [2] of 105%.

Compound `CCC(=O)c1ccc(O)c(CC=C(C)C)c1` has an inhibition [1] of 114% and an inhibition [2] of 97.8%.

`COCCNc1nc(Oc2cncc(Cl)c2)c2sccc2n1` showed an inhibition [1] of 100% and an inhibition [2] of 115%.

In the case of `O=C(Nc1ccncc1)c1c(Cl)cccc1Cl`, the inhibition [1] is reported as 112% and the inhibition [2] is reported as 101%.

`CCCCCOC(=O)c1[nH]c2c(c1C)C(=O)CC(c1ccco1)C2` (stereo unspecified) showed an inhibition [1] of 75% and an inhibition [2] of 62.8%.

In the case of `Cc1ccc(NC(=O)CSc2ncnc3ccccc23)cc1S(=O)(=O)N1CCOCC1`, the inhibition [1] is reported as 110% and the inhibition [2] is reported as 98.4%.

`COc1cccc(NC(=O)CN(C)CC(=O)Nc2ccc(C)c([N+](=O)[O-])c2)c1` showed an inhibition [1] of 80.7% and an inhibition [2] of 101%.
